In PubChem BioAssay AID1986 (Sanford-Burnham Center for Chemical Genomics, 2009) one finds inhibition data, which are given here for 62 compounds.

One may read the inhibition as the drop in the measured response relative to a control, in per cent.

The nature of this assay: cell-free HIV fusion peptide-binding blockers – biochemical, uHTS, fluorescence dequenching, primary screen (AID 1986). The settings on record: 30 min, stronger effect = higher value.
Setting [1] is: measured here: repeat confirmation average inhibition, at 18.6 µM.

In all, about 290,000 compounds went through this assay and about 890 (0.31%) were called active. Rule as the data show it: active = inhibition mostly above about 52% (no sharp cut-off); inactive = mostly below about 76%. Shown is part of a subset that was picked to be rich in actives.

On to `CN1/C(=C\C=Nc2ccccc2)C(C)(C)c2ccccc21`, for which, where the note is “at 20 µM”, the inhibition was 0.8% (inactive).

For the compound `COc1ccc(CN2C(=O)NC(=O)/C(=C\c3ccco3)C2=O)cc1`, where the note is “at 20 µM”, the inhibition is 91.3% (active).

As to `CN1C(=O)C(=Cc2sc(=O)n(-c3ccccc3)c2N(C)C)C(=O)N(C)C1=O`, the inhibition (at 20 µM) was 27.8% (inactive).

Take `Cc1cccc(N2C(=O)NC(=O)/C(=C\C=C\c3ccco3)C2=O)c1`: the inhibition (at 20 µM) is 98.4% (active).

With `COc1ccccc1N1C(=O)NC(=O)/C(=C/c2ccc([N+](=O)[O-])s2)C1=O`, the inhibition (at 20 µM) is 42.7% (inactive).

Consider `Cn1cc(C=C2C(=O)NC(=O)NC2=O)c2ccccc21`, for which the inhibition (at 20 µM) is 160% (inactive).

For `CCN1/C(=C\C=C\C2=[N+](CC)c3ccccc3C2(C)C)C(C)(C)c2ccccc21`, the inhibition (at 20 µM) is 0.5% (inactive).

Regarding `COc1cc(CC2(CCc3ccncc3)C(=O)N(C)C(=O)N(C)C2=O)cc(OC)c1OC`, for the setting “at 20 µM”, the inhibition was 2.3% (inactive).

For `CN(C)c1ccc(/C=C2/C(=O)NC(=O)N(Cc3ccco3)C2=O)cc1`, under “at 20 µM”, the inhibition is 42.7% (inactive).

Turning to `Cc1cc2c(C(F)(F)F)cc(=O)oc2c2c1NCCC2`, the inhibition is 51.9% (active) (at 20 µM) and 56.2% under setting [1].

Consider `O/N=C1/C(=C\c2ccccc2)N2CCC1CC2`, for which, for the setting “at 20 µM”, the inhibition was 9.6% (inactive).

`O=C1NC(=O)N(c2ccccc2)C(=O)/C1=C\c1ccc([N+](=O)[O-])s1`: the inhibition runs as follows: (at 20 µM) 61.1% (inactive); under setting [1], 6.1%.

Take `COP(=O)(OC)C(Nc1ccccn1)c1ccccc1` (stereo not given): the inhibition (at 20 µM) is -0.3% (inactive).

Consider `CC1CCC(N2CCN(C(=O)COc3ccccc3)CC2)CC1` (stereo not given), for which the inhibition (at 20 µM) was 2.3% (inactive).

Take `CCOP(=O)(OCC)C(O)c1ccc(Br)cc1` (stereo not given): the inhibition (at 20 µM) is -1% (inactive).

For `O=c1cc(C(F)(F)F)c2cc3c4c(c2o1)CCCN4CCC3`, the inhibition (at 20 µM) was -0.6% (inactive).

Consider `COc1ccc(CN2C(=O)NC(=O)/C(=C/c3ccoc3)C2=O)cc1`, for which the inhibition (at 20 µM) is 146% (inactive).

Turning to `COc1ccc(N2C(=O)NC(=O)/C(=C\c3ccc([N+](=O)[O-])s3)C2=O)cc1`, the inhibition (at 20 µM) is 56.4% (active).

With `CCC(C)n1c(O)c(C=NCC2CCCO2)c(=O)[nH]c1=S` (stereo not given), the inhibition (at 20 µM) is -0.8% (inactive).

`Cc1ccccc1N1C(=O)NC(=O)/C(=C\c2ccc3c(c2)CCCN3Cc2ccccc2)C1=O`: the inhibition (at 20 µM) was 15.8% (inactive).

Regarding `CN1/C(=C\C=C\C2=[N+](C)c3ccc4ccccc4c3C2(C)C)C(C)(C)c2ccccc21`, the inhibition (at 20 µM) was 65.1% (active) and the inhibition under setting [1] was determined as 90.9%.

`O=C1NC(=O)N(Cc2ccc(F)cc2)C(=O)/C1=C/c1cccs1`: the inhibition (at 20 µM) was -3.9% (inactive).

For `CN(C)C(=O)Oc1ccc(-c2cn3cc(Cl)ccc3n2)cc1`, the inhibition (at 20 µM) is -0.5% (inactive).

On to `O=C(c1cccnc1)C1CCCN(Cc2nc(-c3cnccn3)no2)C1` (stereo not given), for which the inhibition (at 20 µM) was -0.9% (inactive).

As to `COc1ccc(N2C(=O)/C(=C/c3cccs3)C(=O)NC2=S)cc1`, the inhibition (at 20 µM) was 15.2% (inactive).

Turning to `Cc1cc(C)cc(N2C(=O)NC(=O)/C(=C\C=C\c3ccco3)C2=O)c1`, the inhibition is 108% (inactive) (at 20 µM) and 13.9% under setting [1].

In the case of `CNC(C(=O)c1ccccc1)C(OC)c1cccc([N+](=O)[O-])c1` (stereo not given), the inhibition (at 20 µM) is 1.8% (inactive).

With `CC(Cc1ccccc1)[n+]1cc(/N=C(\N)[O-])on1` (stereo not given), the inhibition (at 20 µM) is -2% (inactive).

Consider `Cn1cc(C(=O)c2ccccc2)c2ccccc21`, for which, where the note is “at 20 µM”, the inhibition was -2% (inactive).

As for `CN1CCC(N2CC3CC(C2)c2cccc(=O)n2C3)CC1` (stereo not given), where the note is “at 20 µM”, the inhibition is 1.9% (inactive).

Turning to `C=CCc1cc(C=C2C(=O)N(C)C(=O)N(C)C2=O)cc(OCC)c1OCc1ccccc1`, under “at 20 µM”, the inhibition is 11.3% (inactive).

For the compound `CC1=C2C3OC(=O)C(C)C3CC[C@@]2(C)C=CC1=O` (stereo not given in full), for the setting “at 20 µM”, the inhibition was -0.7% (inactive).

For the compound `O=C1NC(=O)N(Cc2ccccc2)C(=O)/C1=C\c1ccco1`, the inhibition is 65.1% (inactive) (at 20 µM) and 4.5% under setting [1].

`CN1C(=O)NC(=O)/C(=C/c2ccc([N+](=O)[O-])o2)C1=O`: for the setting “at 20 µM”, the inhibition is 27.7% (inactive).

For the compound `O=C1NC(=S)N(Cc2ccco2)C(=O)/C1=C\c1cccs1`, for the setting “at 20 µM”, the inhibition was 67.5% (active).

Take `COc1ccc(CN2C(=O)NC(=O)/C(=C/c3ccc([N+](=O)[O-])o3)C2=O)cc1`: for the setting “at 20 µM”, the inhibition was 85.6% (active).

For the compound `Cc1cc(=O)oc2cc3c(cc12)CCCN3`, for the setting “at 20 µM”, the inhibition is 0.7% (inactive).

As to `CN1C(=O)C(=Cc2ccc(N3CCCCCC3)cc2)C(=O)N(C)C1=O`, for the setting “at 20 µM”, the inhibition was 16.5% (inactive).

With `CCOc1ccc(N2C(=O)/C(=C\c3cccs3)C(=O)NC2=S)cc1`, the inhibition (at 20 µM) is 55.7% (active).

In the case of `C=CCN1C(=O)/C(=C/c2cccs2)C(=O)NC1=S`, the inhibition (at 20 µM) is 15.5% (inactive).

Take `CCOC(=O)c1c(/N=C/C2C(=O)NC(=O)NC2=O)sc2c1CCC2`: the inhibition (at 20 µM) was 6.8% (inactive).

Turning to `CCCc1cc(=O)oc2cc(OCC(=O)N3C[C@H]4C[C@@H](C3)c3cccc(=O)n3C4)ccc12`, for the setting “at 20 µM”, the inhibition is 3% (inactive).

Regarding `CCOC(=O)c1nc2ccccc2c(=O)n1-c1ccc(C)cc1`, the inhibition (at 20 µM) was 0.5% (inactive).

As to `COc1ccc(N2C(=O)NC(=O)/C(=C/c3ccc([N+](=O)[O-])s3)C2=O)cc1`, the inhibition (at 20 µM) was 35.4% (inactive).

For `CN1CCN(Cc2cn3cccnc3n2)CC1`, the inhibition (at 20 µM) was -0.4% (inactive).

For `COc1ccc(NC(=O)CN2C3CCC2CC(O)(c2cccnc2)C3)cc1OC` (stereo not given), where the note is “at 20 µM”, the inhibition is -0.5% (inactive).

For `CCN1CCN(c2ccc(N)cc2C)CC1`, the inhibition (at 20 µM) is -1.1% (inactive).

As for `O=C1NC(=O)N(Cc2ccccc2)C(=O)/C1=C\C=C\c1ccco1`, the inhibition (at 20 µM) is 84.6% (inactive) and the inhibition under setting [1] came to 15.8%.

In the case of `COc1ccc(/C=C2/C(=O)NC(=O)N(Cc3ccco3)C2=O)cc1`, the inhibition (at 20 µM) is 50.2% (active).

On to `Cc1cccc(N2C(=O)NC(=O)/C(=C\c3ccc4c(c3)CCCN4Cc3ccccc3)C2=O)c1`, for which the inhibition (at 20 µM) was 48.8% (inactive).

As for `O=C(C(Cc1ccccc1)NS(=O)(=O)c1cccc2nsnc12)N1CCC2(CC1)OCCO2` (stereo not given), under “at 20 µM”, the inhibition is 103% (active).

As to `COc1ccc(CN2C(=O)NC(=O)/C(=C/c3ccc([N+](=O)[O-])s3)C2=O)cc1`, the inhibition runs as follows: (at 20 µM) 55.1% (inactive); under setting [1], 18.5%.

In the case of `CCN(CC)c1ccc(/C=C2/C(=O)NC(=O)N(Cc3ccco3)C2=O)cc1`, where the note is “at 20 µM”, the inhibition is 84.2% (active).

As for `CCN(CC)C(=O)c1ccc(NC(=O)CN2CCc3cc(OC)c(OC)cc3C2)cc1`, the inhibition (at 20 µM) is -1.3% (inactive).

For `O=C(c1ccc(Cl)cc1)C12CN3CN(CN(C3)C1)C2`, the inhibition (at 20 µM) was 0% (inactive).

For the compound `CCOC(=O)c1c(/N=C/C2C(=O)NC(=S)NC2=O)sc2c1CCC2`, for the setting “at 20 µM”, the inhibition is 81.3% (active).

With `O=C1NC(=O)N(Cc2ccccc2)C(=O)/C1=C/C=C/c1ccco1`, the inhibition (at 20 µM) was 146% (inactive).

Turning to `CCN(CC)c1ccc(/C=C2/C(=O)NC(=O)N(CC3CCCO3)C2=O)cc1` (stereo not given), the inhibition (at 20 µM) is 22.9% (inactive).

Turning to `Cc1ccc(N2C(=O)NC(=O)/C(=C\C=C\c3ccco3)C2=O)cc1`, the inhibition (at 20 µM) was 75.4% (inactive) and the inhibition under setting [1] amounted to 16.3%.

With `CCN(CC)c1ccc(/C=C2\C(=O)NC(=O)N(CC3CCCO3)C2=O)cc1` (stereo not given), the inhibition (at 20 µM) was 48.8% (inactive).

On to `O=C1NC(=O)N(c2ccccc2)C(=O)/C1=C/c1ccc([N+](=O)[O-])s1`, for which the inhibition (at 20 µM) was 64.8% (active).

For `O=[N+]([O-])c1ccc2c(c1)C(c1ccccc1)=NCCN2`, for the setting “at 20 µM”, the inhibition is 0.2% (inactive).
